About 7,900 targets were measured; listed, in parts, are those with a hit and a random draw of the rest. About 0.6% of all pairs of compound and target were hits.
Key:
Assay in all cases: log2 fold change, soluble protein after heating vs DMSO (PISA); higher = thermal stabilisation; K562 cells, 10 uM, 30 min; active = over 0.2 and 3.5 SD of the protein, either way, in both replicates (recomputed)
[1] = compound: CC1=C(C=C(C=C1)NC(=O)C2=CC(=CC=C2)C(C)(C)C#N)NC3=CC4=C(C=C3)N=CN(C4=O)C
Outline: (§1)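 Aliquots of K562 cells (2×10^6 cells/mL) treated with 10 μM compound for 30 min were heated for 3 min over 48°C-58°C. After pooling and extraction in PBS with 0.5% NP-40 at 4°C, soluble protein from a 21,000xg, 90 min spin was quantified by TMTpro 16plex LC-MS/MS with channel sums equalised. Thermal stability is expressed against control samples, from duplicates, as a log2 fold change.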

[2] = compound: CC1=C(C=C(C=C1)NC(=O)C2=CC(=CC=C2)N(C)C)NC(=O)C3=CC=C(C=C3)O
Outline: as §1

[3] = compound: CC1=CC=C(C=C1)SC2=C3C=C(SC3=CN=C2)C(=O)N
Outline: as §1

[4] = compound: CC1=NC(=CC=C1)C2=C(N=C(N2)C(C)(C)C)C3=CC4=NC=CN=C4C=C3
Outline: as §1

Nexturastat A = compound: CCCCN(Cc1ccc(C(=O)NO)cc1)C(=O)Nc1ccccc1 [Nexturastat A]
Outline: as §1

vemurafenib = compound: CCCS(=O)(=O)Nc1ccc(F)c(C(=O)c2c[nH]c3ncc(-c4ccc(Cl)cc4)cc23)c1F [vemurafenib]
Outline: as §1

[5] = compound: CCCS(=O)(=O)Nc1ccc(F)c(C(=O)c2c[nH]c3ncc(Cl)cc23)c1F
Outline: as §1

[6] = compound: CCCc1cc(C)[nH]c(=O)c1CNC(=O)c1cc(-c2ccnc(N3CCN(C)CC3)c2)cc2c1cnn2C(C)C
Outline: as §1

givinostat = compound: CCN(CC)Cc1ccc2cc(COC(=O)Nc3ccc(C(=O)NO)cc3)ccc2c1 [givinostat]
Outline: as §1

barasertib = compound: CCN(CCCOc1ccc2c(Nc3cc(CC(=O)Nc4cccc(F)c4)[nH]n3)ncnc2c1)CCOP(=O)(O)O [barasertib]
Outline: as §1

Measured: log2 fold change

AP2A1 (UniProt O95782)
inactive: [1] 0.024 | [2] -0.016 | [3] 0.004 | [4] 0.084 | Nexturastat A 0.048 | vemurafenib 0.009 | [5] 0.03 | [6] -0.003 | givinostat 0.008 | barasertib -0.028

ATP12A isoform 2 (UniProt P54707)
inactive: [1] -0.001 | [2] -0.006 | [3] 0 | [4] 0.005 | Nexturastat A -0.132 | vemurafenib -0.03 | [5] -0.072 | [6] -0.021 | givinostat -0.009 | barasertib 0.015

ARMC8 (UniProt Q8IUR7)
inactive: [1] 0.017 | [2] 0.039 | [3] -0.049 | [4] 0.006 | Nexturastat A -0.002 | vemurafenib -0.017 | [5] 0.027 | [6] 0.065 | givinostat 0 | barasertib -0.025

AAMP (UniProt Q13685)
inactive: [1] 0 | [2] -0.006 | [3] -0.028 | [4] -0.04 | Nexturastat A 0.012 | vemurafenib -0.018 | [5] 0.018 | [6] -0.041 | givinostat 0.033 | barasertib -0.006

BCL9L (UniProt Q86UU0)
inactive: [1] -0.046 | [2] -0.012 | [3] 0.005 | [4] -0.033 | Nexturastat A -0.033 | vemurafenib -0.037 | [5] -0.014 | [6] -0.029 | givinostat 0.043 | barasertib -0.001

AGPAT5 (UniProt Q9NUQ2)
inactive: [1] -0.02 | [2] -0.009 | [3] 0.012 | [4] -0.068 | Nexturastat A -0.061 | vemurafenib 0.008 | [5] 0.095 | [6] -0.088 | givinostat -0.05 | barasertib 0.015

BID isoform 2 (UniProt P55957)
inactive: [1] -0.054 | [2] -0.02 | [3] 0.029 | [4] 0.012 | Nexturastat A -0.056 | vemurafenib 0.117 | [5] 0.001 | [6] 0.016 | givinostat -0.001 | barasertib -0.01

ALG11 (UniProt Q2TAA5)
inactive: [1] 0.006 | [2] -0.018 | [3] -0.041 | [4] 0.013 | Nexturastat A -0.004 | vemurafenib 0.053 | [5] 0.019 | [6] -0.04 | givinostat 0 | barasertib 0.043

BTAF1 (UniProt O14981)
UniProt O14981, sequence (O14981 whole entry, looked up): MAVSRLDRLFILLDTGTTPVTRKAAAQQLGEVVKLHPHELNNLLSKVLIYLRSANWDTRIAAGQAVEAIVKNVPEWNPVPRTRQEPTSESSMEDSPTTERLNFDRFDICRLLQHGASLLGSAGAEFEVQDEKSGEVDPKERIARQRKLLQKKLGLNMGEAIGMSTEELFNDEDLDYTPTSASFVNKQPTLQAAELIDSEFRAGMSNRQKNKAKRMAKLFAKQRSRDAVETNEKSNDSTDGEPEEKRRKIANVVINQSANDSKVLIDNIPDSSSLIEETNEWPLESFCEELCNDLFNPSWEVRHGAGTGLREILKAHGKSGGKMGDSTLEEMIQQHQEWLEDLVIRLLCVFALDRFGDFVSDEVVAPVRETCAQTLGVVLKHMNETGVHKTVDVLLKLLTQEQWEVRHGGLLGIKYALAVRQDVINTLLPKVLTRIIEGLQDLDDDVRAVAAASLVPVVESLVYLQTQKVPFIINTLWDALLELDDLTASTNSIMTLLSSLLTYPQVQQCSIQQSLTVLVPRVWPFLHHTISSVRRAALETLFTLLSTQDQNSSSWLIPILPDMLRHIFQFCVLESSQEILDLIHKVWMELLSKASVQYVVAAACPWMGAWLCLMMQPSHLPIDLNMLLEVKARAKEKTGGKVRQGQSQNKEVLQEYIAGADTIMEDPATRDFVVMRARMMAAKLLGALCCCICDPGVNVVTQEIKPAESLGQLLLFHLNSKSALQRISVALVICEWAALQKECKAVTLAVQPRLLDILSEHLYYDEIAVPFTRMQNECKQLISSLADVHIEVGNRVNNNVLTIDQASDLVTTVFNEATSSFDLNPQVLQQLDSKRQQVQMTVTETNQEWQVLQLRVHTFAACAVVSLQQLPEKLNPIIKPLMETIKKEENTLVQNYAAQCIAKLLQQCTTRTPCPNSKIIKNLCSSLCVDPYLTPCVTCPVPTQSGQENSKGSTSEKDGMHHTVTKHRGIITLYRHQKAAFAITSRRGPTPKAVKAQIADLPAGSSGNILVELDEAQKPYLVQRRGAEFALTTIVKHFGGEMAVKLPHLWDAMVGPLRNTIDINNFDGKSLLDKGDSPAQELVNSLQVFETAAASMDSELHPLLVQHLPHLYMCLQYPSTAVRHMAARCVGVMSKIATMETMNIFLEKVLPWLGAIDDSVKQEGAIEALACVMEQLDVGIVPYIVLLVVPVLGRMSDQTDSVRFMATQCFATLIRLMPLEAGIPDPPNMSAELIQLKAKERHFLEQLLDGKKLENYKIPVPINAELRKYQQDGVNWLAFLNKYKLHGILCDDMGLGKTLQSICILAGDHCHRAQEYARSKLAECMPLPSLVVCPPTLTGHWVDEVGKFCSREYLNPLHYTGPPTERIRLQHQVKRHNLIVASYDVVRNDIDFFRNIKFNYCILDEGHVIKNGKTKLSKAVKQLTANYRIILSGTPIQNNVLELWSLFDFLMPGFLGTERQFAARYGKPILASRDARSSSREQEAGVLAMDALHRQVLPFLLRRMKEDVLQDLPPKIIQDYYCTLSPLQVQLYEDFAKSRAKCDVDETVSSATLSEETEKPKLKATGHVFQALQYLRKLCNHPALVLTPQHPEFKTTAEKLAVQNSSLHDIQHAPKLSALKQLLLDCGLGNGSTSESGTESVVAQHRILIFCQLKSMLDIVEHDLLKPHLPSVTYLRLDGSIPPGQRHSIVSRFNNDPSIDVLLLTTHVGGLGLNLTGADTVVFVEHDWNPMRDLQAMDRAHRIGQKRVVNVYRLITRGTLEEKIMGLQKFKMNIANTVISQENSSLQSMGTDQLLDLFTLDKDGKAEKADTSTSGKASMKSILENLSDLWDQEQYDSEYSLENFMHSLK
inactive: [1] -0.033 | [2] 0.07 | [3] -0.035 | [4] 0.011 | Nexturastat A -0.064 | vemurafenib -0.003 | [5] 0.041 | [6] -0.018 | givinostat 0.009 | barasertib 0.038

ACSL3 (UniProt O95573)
inactive: [1] 0.005 | [2] -0.051 | [3] 0.1 | [4] 0.029 | Nexturastat A 0.008 | vemurafenib 0 | [5] 0.038 | [6] -0.016 | givinostat 0.032 | barasertib 0.039

ARFRP1 (UniProt Q13795)
UniProt Q13795, sequence (Q13795 whole entry, looked up): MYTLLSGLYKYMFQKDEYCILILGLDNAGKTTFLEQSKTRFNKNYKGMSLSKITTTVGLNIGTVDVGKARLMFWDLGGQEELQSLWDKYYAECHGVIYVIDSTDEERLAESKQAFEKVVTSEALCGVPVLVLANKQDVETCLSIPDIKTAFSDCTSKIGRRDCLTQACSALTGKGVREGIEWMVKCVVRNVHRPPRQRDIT
inactive: [1] 0.138 | [2] 0.003 | [3] 0.082 | [4] 0.069 | Nexturastat A -0.048 | vemurafenib 0.033 | [5] 0 | [6] 0.046 | givinostat 0.012 | barasertib -0.015

BRAP (UniProt Q7Z569)
inactive: [1] 0.057 | [2] 0.075 | [3] 0.023 | [4] 0.029 | Nexturastat A -0.031 | vemurafenib 0.037 | [5] 0.151 | [6] 0.08 | givinostat -0.081 | barasertib 0.08

ALG5 (UniProt Q9Y673)
inactive: [1] 0.039 | [2] 0.019 | [3] -0.001 | [4] 0.049 | Nexturastat A -0.055 | vemurafenib 0.035 | [5] 0.059 | [6] 0.025 | givinostat 0.01 | barasertib 0.02

ALKBH5 (UniProt Q6P6C2)
inactive: [1] -0.12 | [2] -0.017 | [3] -0.046 | [4] -0.031 | Nexturastat A -0.068 | vemurafenib -0.071 | [5] -0.09 | [6] 0.162 | givinostat 0.092 | barasertib -0.023

ACSM3 (UniProt Q53FZ2)
inactive: [1] -0.069 | [2] -0.056 | [3] 0.019 | [4] -0.029 | Nexturastat A -0.096 | vemurafenib 0.033 | [5] 0.036 | [6] 0.018 | givinostat 0.039 | barasertib 0.103

ATP6V0A1 isoform 3 (UniProt Q93050)
inactive: [1] 0.038 | [2] -0.034 | [3] -0.006 | [4] -0.051 | Nexturastat A 0.198 | vemurafenib 0.017 | [5] 0 | [6] 0.032 | givinostat 0.031 | barasertib 0.006

BYSL (UniProt Q13895)
UniProt Q13895, sequence (Q13895 whole entry, looked up): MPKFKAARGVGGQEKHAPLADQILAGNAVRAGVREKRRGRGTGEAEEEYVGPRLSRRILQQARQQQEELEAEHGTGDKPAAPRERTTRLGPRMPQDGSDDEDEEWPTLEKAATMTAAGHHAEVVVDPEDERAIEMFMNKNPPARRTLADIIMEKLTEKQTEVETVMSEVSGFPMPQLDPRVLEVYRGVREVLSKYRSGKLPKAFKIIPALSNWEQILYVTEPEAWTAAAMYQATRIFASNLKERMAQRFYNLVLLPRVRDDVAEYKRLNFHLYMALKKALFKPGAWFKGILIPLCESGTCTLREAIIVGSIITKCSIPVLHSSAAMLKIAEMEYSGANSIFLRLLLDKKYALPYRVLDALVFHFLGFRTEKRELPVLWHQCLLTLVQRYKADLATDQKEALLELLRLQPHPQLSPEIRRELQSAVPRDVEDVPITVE
inactive: [1] 0.04 | [2] -0.042 | [3] -0.01 | [4] 0.016 | Nexturastat A 0.14 | vemurafenib 0.079 | [5] 0.032 | [6] -0.024 | givinostat 0.167 | barasertib 0.014

BCCIP isoform 2 (UniProt Q9P287)
inactive: [1] 0.042 | [2] -0.055 | [3] -0.015 | [4] 0.022 | Nexturastat A -0.065 | vemurafenib 0.008 | [5] -0.003 | [6] -0.099 | givinostat -0.066 | barasertib 0.026

AKR1C3 (UniProt P42330)
inactive: [1] -0.034 | [2] -0.207 | [3] 0.268 | [4] -0.007 | Nexturastat A 0.022 | vemurafenib -0.032 | [5] 0.066 | [6] 0.289 | givinostat -0.003 | barasertib 0.014

BAP1 (UniProt Q92560)
UniProt Q92560, sequence (Q92560 whole entry, looked up): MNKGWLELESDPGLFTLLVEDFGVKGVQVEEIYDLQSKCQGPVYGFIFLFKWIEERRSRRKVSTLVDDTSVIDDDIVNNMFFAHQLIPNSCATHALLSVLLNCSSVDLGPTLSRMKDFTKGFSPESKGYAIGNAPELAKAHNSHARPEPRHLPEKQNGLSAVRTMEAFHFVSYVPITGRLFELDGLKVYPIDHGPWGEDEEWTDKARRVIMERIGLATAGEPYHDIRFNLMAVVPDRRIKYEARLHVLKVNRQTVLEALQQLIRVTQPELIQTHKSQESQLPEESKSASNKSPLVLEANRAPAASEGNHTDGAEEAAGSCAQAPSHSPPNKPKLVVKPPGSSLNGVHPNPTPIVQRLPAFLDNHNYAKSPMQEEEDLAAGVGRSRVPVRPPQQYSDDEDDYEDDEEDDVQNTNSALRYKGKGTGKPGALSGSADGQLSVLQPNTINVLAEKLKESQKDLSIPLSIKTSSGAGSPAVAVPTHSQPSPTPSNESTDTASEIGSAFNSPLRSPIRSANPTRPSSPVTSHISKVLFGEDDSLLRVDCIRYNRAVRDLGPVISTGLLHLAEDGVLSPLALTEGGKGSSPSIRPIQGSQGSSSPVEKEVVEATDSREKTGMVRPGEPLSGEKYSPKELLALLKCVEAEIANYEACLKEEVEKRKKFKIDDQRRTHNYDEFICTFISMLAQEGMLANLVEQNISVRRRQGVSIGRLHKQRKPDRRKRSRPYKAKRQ
inactive: [1] -0.067 | [2] -0.088 | [3] -0.149 | [4] -0.058 | vemurafenib -0.089 | [5] -0.055 | [6] 0.085 | barasertib -0.019
active: Nexturastat A 0.403 | givinostat 0.495

ATP1A4 (UniProt Q13733)
inactive: [1] 0.017 | [2] 0.029 | [3] 0.141 | [4] 0.065 | Nexturastat A -0.03 | vemurafenib -0.137 | [5] -0.08 | [6] -0.026 | givinostat -0.216 | barasertib 0

ACSL4 (UniProt O60488)
UniProt O60488, sequence (O60488 whole entry, looked up): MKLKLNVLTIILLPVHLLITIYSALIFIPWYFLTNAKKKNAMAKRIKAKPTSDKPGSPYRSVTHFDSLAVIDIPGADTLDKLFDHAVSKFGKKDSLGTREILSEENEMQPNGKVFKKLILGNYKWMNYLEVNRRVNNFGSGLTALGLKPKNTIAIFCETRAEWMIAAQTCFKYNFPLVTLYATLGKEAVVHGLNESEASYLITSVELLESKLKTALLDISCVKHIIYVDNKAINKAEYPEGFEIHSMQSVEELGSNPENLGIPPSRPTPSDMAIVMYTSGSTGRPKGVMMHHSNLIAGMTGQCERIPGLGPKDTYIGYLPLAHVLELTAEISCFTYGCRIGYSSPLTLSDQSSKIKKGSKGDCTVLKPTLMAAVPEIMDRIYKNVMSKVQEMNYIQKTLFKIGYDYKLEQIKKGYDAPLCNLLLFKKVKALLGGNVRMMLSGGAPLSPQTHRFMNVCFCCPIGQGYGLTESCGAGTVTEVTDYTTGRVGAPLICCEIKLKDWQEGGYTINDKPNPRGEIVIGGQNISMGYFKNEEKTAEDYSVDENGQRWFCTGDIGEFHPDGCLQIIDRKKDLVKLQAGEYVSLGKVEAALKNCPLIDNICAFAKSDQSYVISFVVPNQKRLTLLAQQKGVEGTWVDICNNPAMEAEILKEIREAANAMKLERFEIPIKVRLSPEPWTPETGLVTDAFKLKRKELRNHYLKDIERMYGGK
active: [3] 0.418
inactive: [1] 0.018 | [2] -0.051 | [4] -0.002 | Nexturastat A 0.233 | vemurafenib 0.021 | [5] 0.104 | [6] 0.053 | givinostat 0.047 | barasertib 0.034

ARL6IP4 (UniProt Q66PJ3)
inactive: [1] -0.048 | [2] 0.016 | [3] -0.005 | [4] 0 | Nexturastat A 0.001 | vemurafenib -0.07 | [5] -0.019 | [6] -0.038 | givinostat 0.005 | barasertib -0.01

ABHD17A isoform 2 (UniProt Q96GS6)
UniProt Q96GS6, sequence (Q96GS6 whole entry, looked up): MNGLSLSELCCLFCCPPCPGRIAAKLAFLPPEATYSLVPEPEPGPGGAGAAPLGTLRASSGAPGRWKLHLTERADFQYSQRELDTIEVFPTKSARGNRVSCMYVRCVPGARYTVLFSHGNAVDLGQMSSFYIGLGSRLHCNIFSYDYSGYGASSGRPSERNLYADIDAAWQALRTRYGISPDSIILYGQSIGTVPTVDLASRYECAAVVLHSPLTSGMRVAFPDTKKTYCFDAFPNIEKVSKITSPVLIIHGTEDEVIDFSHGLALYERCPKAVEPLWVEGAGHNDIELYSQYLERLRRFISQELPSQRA
inactive: [1] -0.004 | [2] -0.031 | [3] 0.035 | [4] -0.068 | Nexturastat A 0.034 | vemurafenib -0.039 | [5] -0.032 | [6] -0.021 | givinostat -0.313 | barasertib 0.016

ACSL1 (UniProt P33121)
inactive: [1] 0.01 | [2] 0.01 | [3] 0.031 | [4] 0.056 | Nexturastat A -0.115 | vemurafenib -0.021 | [5] 0.041 | [6] -0.018 | givinostat -0.034 | barasertib -0.002

ADD2 (UniProt P35612)
inactive: [1] -0.014 | [2] 0.018 | [3] -0.01 | [4] 0.002 | Nexturastat A 0.026 | vemurafenib -0.03 | [5] -0.002 | [6] 0.01 | givinostat -0.007 | barasertib -0.011

AAR2 (UniProt Q9Y312)
inactive: [1] -0.01 | [2] -0.026 | [3] -0.032 | [4] -0.035 | Nexturastat A 0.074 | vemurafenib -0.018 | [5] 0.021 | [6] -0.105 | givinostat 0.018 | barasertib -0.023

BRIX1 (UniProt Q8TDN6)
UniProt Q8TDN6, sequence (Q8TDN6 whole entry, looked up): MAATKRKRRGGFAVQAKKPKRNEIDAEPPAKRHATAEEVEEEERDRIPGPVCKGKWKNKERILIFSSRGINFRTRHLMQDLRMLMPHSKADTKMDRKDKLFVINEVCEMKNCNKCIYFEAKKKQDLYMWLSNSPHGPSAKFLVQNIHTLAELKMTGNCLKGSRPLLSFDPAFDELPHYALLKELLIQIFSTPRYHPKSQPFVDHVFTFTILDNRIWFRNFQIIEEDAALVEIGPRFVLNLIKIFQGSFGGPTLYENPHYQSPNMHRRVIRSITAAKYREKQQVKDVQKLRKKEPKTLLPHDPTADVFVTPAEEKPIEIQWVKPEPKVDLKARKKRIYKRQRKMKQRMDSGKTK
inactive: [1] 0.038 | [2] -0.061 | [3] -0.09 | [4] -0.134 | Nexturastat A 0.37 | vemurafenib -0.11 | [5] 0.008 | [6] 0.159 | givinostat 0.15 | barasertib -0.197

ARHGAP1 (UniProt Q07960)
UniProt Q07960, sequence (Q07960 whole entry, looked up): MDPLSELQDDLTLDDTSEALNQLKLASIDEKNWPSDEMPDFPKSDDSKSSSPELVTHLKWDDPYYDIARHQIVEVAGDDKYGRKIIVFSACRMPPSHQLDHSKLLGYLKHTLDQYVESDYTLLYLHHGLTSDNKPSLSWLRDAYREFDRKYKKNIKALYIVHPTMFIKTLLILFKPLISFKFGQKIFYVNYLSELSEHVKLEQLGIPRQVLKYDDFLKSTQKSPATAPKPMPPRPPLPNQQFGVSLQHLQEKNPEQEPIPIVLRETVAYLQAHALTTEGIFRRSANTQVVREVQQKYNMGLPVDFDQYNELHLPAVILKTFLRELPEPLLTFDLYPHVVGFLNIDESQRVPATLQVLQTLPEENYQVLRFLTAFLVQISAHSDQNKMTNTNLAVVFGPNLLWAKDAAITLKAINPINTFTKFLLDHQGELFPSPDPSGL
inactive: [1] -0.024 | [2] -0.022 | [3] -0.009 | [4] 0.012 | Nexturastat A 0.03 | vemurafenib 0.002 | [5] 0.052 | [6] -0.018 | givinostat -0.014 | barasertib 0.006

AP2B1 isoform 2 (UniProt P63010)
inactive: [1] 0.016 | [2] 0.018 | [3] 0.021 | [4] 0.018 | Nexturastat A 0.033 | vemurafenib 0.031 | [5] 0.039 | [6] -0.021 | givinostat 0.015 | barasertib -0.013
